Source: PubChem BioAssay (NCI)
The panel holds about 83,000 compounds, 20% with a hit somewhere; the sample as a whole holds those more often.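 Single-dose data. Exposure time 48 hours. Values below 10 considered active.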 Unmarked numbers belong to inactive results. The source made the active and inactive calls.

How the values were obtained:
Experiment in all cases: NCI-60 one-dose screen, 48 h (100 = growth as untreated, 0 = no growth, -100 = all killed)
[1] = tested on: SR leukemia; details: 10 µM unless noted
[2] = tested on: RPMI-8226 leukemia; details: 10 µM unless noted
[3] = tested on: OVCAR-8 ovarian; details: 10 µM unless noted
[4] = tested on: OVCAR-5 ovarian; details: 10 µM unless noted
[5] = tested on: SK-OV-3 ovarian; details: 10 µM unless noted
[6] = tested on: IGROV1 ovarian; details: 10 µM unless noted
[7] = tested on: OVCAR-3 ovarian; details: 10 µM unless noted
[8] = tested on: HS 578T breast; details: 10 µM unless noted
[9] = tested on: NCI/ADR-RES ovarian; details: 10 µM unless noted
[10] = tested on: T-47D breast; details: 10 µM unless noted
[11] = tested on: BT-549 breast; details: 10 µM unless noted
[12] = tested on: MDA-MB-435 melanoma; details: 10 µM unless noted
[13] = tested on: SW-620 colon; details: 10 µM unless noted
[14] = tested on: MCF7 breast; details: 10 µM unless noted
[15] = tested on: HCT-116 colon; details: 10 µM unless noted
[16] = tested on: HCC-2998 colon; details: 10 µM unless noted
[17] = tested on: KM12 colon; details: 10 µM unless noted
[18] = tested on: OVCAR-4 ovarian; details: 10 µM

Compound	growth [1]	growth [2]	growth [3]	growth [4]	growth [5]	growth [6]	growth [7]	growth [8]	growth [9]	growth [10]	growth [11]	growth [12]	growth [13]	growth [14]	growth [15]	growth [16]	growth [17]	growth [18] [%]
N#C/C(C(=O)c1ccccc1)=C1/C(=O)Nc2ccc(F)cc21	118%	104%	101%	106%	84.5%	97.4%	106%	98.6%	97.5%	80.5%	102%	107%	101%	96.4%	103%	104%	109%	–
O=C1Nc2ccccc2/C1=C/C(=O)c1ccc(N2CCCC2)cc1	15.2%	15.8%	-12.7% (active)	75.6%	70.9%	15.9%	-17.6% (active)	12.3%	-23.8% (active)	40.5%	107%	-51.9% (active)	5.46% (active)	17.8%	103%	77.9%	15.1%	–
CC1(C)CC[C@]2(C(N)=O)CC[C@]3(C)C(=CC[C@@H]4[C@@]5(C)C/C(=C/c6cccnc6)C(=O)C(C)(C)[C@@H]5CC[C@]43C)[C@@H]2C1	8.68% [100 µM] (active)	-37.1% [100 µM] (active)	-21.6% [100 µM] (active)	-64% [100 µM] (active)	6.72% [100 µM] (active)	-29.5% [100 µM] (active)	-64.2% [100 µM] (active)	1.61% [100 µM] (active)	-25.7% [100 µM] (active)	2.41% [100 µM] (active)	-47.9% [100 µM] (active)	-34.6% [100 µM] (active)	-32.4% [100 µM] (active)	-9.32% [100 µM] (active)	-48.2% [100 µM] (active)	-73.4% [100 µM] (active)	-37.2% [100 µM] (active)	–
O=C(Nc1ccc(C(=O)/C=C/c2ccc(N3CCOCC3)cc2)cc1)Nc1ccc([N+](=O)[O-])cc1	94.1%	77%	92.4%	94.4%	90.5%	72.5%	93.9%	111%	98.5%	72.8%	108%	96%	99.7%	76.3%	97.3%	109%	89.4%	–
Cc1ccc(NCCN2CCCCC2)c2c(=O)c3ccccc3sc12	15.3%	-17.1% (active)	29.2%	43.2%	–	–	58.5%	-8.32% (active)	42%	28.7%	58.6%	31.4%	15.3%	-3.15% (active)	18%	33.3%	32.6%	56.9
CC(=O)OC[C@]12CC[C@@H]([C@@H](C)C(N)=O)[C@@H]1[C@H]1CC[C@@H]3[C@@]4(C)CC[C@H](OC(C)=O)C(C)(C)[C@@H]4CC[C@@]3(C)[C@]1(C)CC2	10.8% [100 µM]	-18.3% [100 µM] (active)	-31.7% [100 µM] (active)	-77.4% [100 µM] (active)	-11.9% [100 µM] (active)	-71.3% [100 µM] (active)	-76.2% [100 µM] (active)	-33% [100 µM] (active)	-57.3% [100 µM] (active)	-8.82% [100 µM] (active)	-55.1% [100 µM] (active)	-63.8% [100 µM] (active)	-55.1% [100 µM] (active)	-45.6% [100 µM] (active)	-84.2% [100 µM] (active)	-68.1% [100 µM] (active)	-62.1% [100 µM] (active)	–
CC(=O)OC[C@]12CC[C@@H](C(=O)CBr)[C@@H]1[C@H]1CC[C@@H]3[C@@]4(C)CCCNC(C)(C)[C@@H]4CC[C@@]3(C)[C@]1(C)CC2	14.7% [100 µM]	-36.1% [100 µM] (active)	-26.1% [100 µM] (active)	-74.4% [100 µM] (active)	-86.8% [100 µM] (active)	-61.3% [100 µM] (active)	-85.3% [100 µM] (active)	-22.7% [100 µM] (active)	-38.8% [100 µM] (active)	-69.9% [100 µM] (active)	-62% [100 µM] (active)	-87.9% [100 µM] (active)	-58% [100 µM] (active)	-54.3% [100 µM] (active)	-71.2% [100 µM] (active)	-83.3% [100 µM] (active)	-78.2% [100 µM] (active)	–
CCCCNC(=O)NS(=O)(=O)Cc1ccccc1	108%	95.8%	100%	108%	107%	97.3%	109%	107%	112%	113%	104%	116%	108%	96.6%	112%	110%	109%	–
CC1(C)CC[C@]2(C(=O)O)CC[C@]3(C)[C@H](CC[C@@H]4[C@@]5(C)CCC(=O)C(C)(C)[C@@H]5CC[C@]43C)[C@H]2[C@H]1OC(=O)C(F)(F)F	14.6% [100 µM]	-42.9% [100 µM] (active)	-81.4% [100 µM] (active)	-53.1% [100 µM] (active)	-2.75% [100 µM] (active)	-64.7% [100 µM] (active)	-67.4% [100 µM] (active)	-42.1% [100 µM] (active)	-77.6% [100 µM] (active)	-25.2% [100 µM] (active)	-70% [100 µM] (active)	-69.3% [100 µM] (active)	-64.9% [100 µM] (active)	-40.1% [100 µM] (active)	-66.3% [100 µM] (active)	-93.7% [100 µM] (active)	-75.7% [100 µM] (active)	–
N#C/C(C(=O)c1ccccc1)=C1/C(=O)Nc2ccc(Br)cc21	101%	102%	99.5%	107%	85.7%	90.9%	107%	92.5%	98.8%	90.5%	99.2%	102%	97%	95.9%	99.8%	99.7%	105%	–
C#CCNC(=O)CC[C@]1(C)[C@H]2CC[C@@H]3[C@@H]([C@@](C)(O)CCC=C(C)C)CC[C@@]3(C)[C@]2(C)CC[C@H]1C(=C)C	12.8% [100 µM]	-7.33% [100 µM] (active)	7.74% [100 µM] (active)	55.6% [100 µM]	66.6% [100 µM]	-62.6% [100 µM] (active)	-26.4% [100 µM] (active)	35.6% [100 µM]	53.6% [100 µM]	37.3% [100 µM]	41.8% [100 µM]	43.2% [100 µM]	-14.1% [100 µM] (active)	30.5% [100 µM]	16.6% [100 µM]	87.2% [100 µM]	36% [100 µM]	–
CC1(C)CC[C@]23CC[C@]4(C)[C@H](CC[C@@H]5[C@@]6(C)C/C(=C/c7cccnc7)C(=O)C(C)(C)[C@@H]6CC[C@]54C)[C@H]2[C@H]1OC3=O	42.4% [100 µM]	11.3% [100 µM]	42.4% [100 µM]	79.7% [100 µM]	64.6% [100 µM]	66.8% [100 µM]	49.3% [100 µM]	54.6% [100 µM]	50.1% [100 µM]	23.5% [100 µM]	31.7% [100 µM]	36% [100 µM]	32.9% [100 µM]	21.7% [100 µM]	15.6% [100 µM]	49.9% [100 µM]	33.4% [100 µM]	–
CO[C@H]1CC[C@@]2(C)C(=CC[C@H]3[C@@H]4C[C@H](O)C[C@@]4(C)CC[C@@H]32)C1	14.1%	54.5%	82.5%	102%	39.1%	53.8%	28.7%	60.8%	39.1%	54%	79.5%	-16.9% (active)	28.8%	25.7%	29.2%	68.4%	35.7%	–
